Measured values published in PubChem BioAssay.
Active and inactive are the calls of the source.

Columns and labels:
[1] = binders of probe aFSTL3 on microarray, primary screen, stem cell growth factor project, biochemical, small-molecule microarray, fluorescence 635/667 (AID 1064); details: higher = more signal;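 also: measures binding of the biotinylated anti-FSTL3 antibody to printed compounds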
[2] = binders from COS7 lysate, DM2A8 probe, primary screen, torsin A project, cell lysate, small-molecule microarray, fluorescence 635/667 (AID 1065); details: higher = more signal, COS7 lysate expressing mutant human TOR1A
[3] = binders of probe aFGF2 on microarray, primary screen, stem cell growth factor project, biochemical, small-molecule microarray, fluorescence 635/667 (AID 1067); details: higher = more signal;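 also: measures binding of biotinylated aFGF2 protein to printed compounds on slides; z-score merges feature fluorescence and signal-to-noise across triplicate slides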
[4] = binders of probe aFGF10 on microarray, primary screen, stem cell growth factor project, biochemical, small-molecule microarray, fluorescence 635/667 (AID 1071); details: higher = more signal;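 also: score merges 667 nm spot intensity and signal to noise from triplicate slides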
[5] = biological target: Neurogenic locus notch homolog protein 2 (Homo sapiens) (UniProt Q04721); assay: Notch2 binders on small-molecule microarrays, primary screen, biochemical, small-molecule microarray, 635 nm fluorescence, stem cell growth factors (AID 1073); details: Notch2 binding, higher = more signal
[6] = biological target: Pro-neuregulin-1, membrane-bound isoform (Homo sapiens) (UniProt Q02297); assay: NRG1 binders on small-molecule microarrays, primary screen, psychiatric disease protein project, biochemical, small-molecule microarray, fluorescence 635/667 (AID 1075); details: NRG1 binding, 635 nm fluorescence, higher = more signal;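 also: score combines 667 nm spot fluorescence with signal to noise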
[7] = tested on: Neuregulin-1 EGF-like domain; assay: binders of neuregulin-1 EGF-like domain, primary screen, biochemical, small-molecule microarray, 635 nm fluorescence (AID 1081); details: small-molecule microarray binding, higher = more signal;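 also: binding of the protein to compounds printed on small-molecule microarray slides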
[8] = FRG1 promoter luciferase signal modulators, primary screen, FRG1 inhibition for FSHD, cell-based, C2C12 myotubes, firefly/Renilla luciferase, luminescence (AID 1084); details: higher = more signal, called active from +8 up or from −8 down
[9] = binders of probe aFST on microarray, primary screen, stem cell growth factor project, biochemical, small-molecule microarray, fluorescence 635/667 (AID 1086); details: higher = more signal;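 also: score merges 667 nm fluorescence with signal-to-noise of each printed compound spot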
[10] = binders of probe aHhip on microarray, primary screen, stem cell growth factor project, biochemical, small-molecule microarray, fluorescence 635/667 (AID 1087); details: higher = more signal;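 also: score merges spot fluorescence at 667nm with spot signal to noise ratio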
[11] = tested on: PRMT1 (protein arginine N-methyltransferase 1); assay: PRMT1 binders on small-molecule microarrays, primary screen, biochemical, small-molecule microarray, 635 nm fluorescence (AID 1088); details: small-molecule microarray binding, higher = more signal;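 also: binding of Prmt1 protein to compounds spotted on small-molecule microarray slides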
[12] = yeast growth modulation, basal conditions, primary screen, YJM789 clinical isolate, OD600, 24 h (AID 1089);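 also: growth of clinical yeast isolate S. cerevisiae YJM 789 seeded 1000 cells per well; test concentration not given here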; details: S. cerevisiae YJM789 growth, higher = more signal, called active from +8 up or from −8 down
[13] = fission yeast growth modulation, primary screen, strain 972, OD600, 24 h, no modulator (AID 1090);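 also: basal condition with compound alone and no growth modifier present; test concentration not given here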; details: S. pombe 972 growth, higher = more signal, called active from +8 up or from −8 down
[14] = S. cerevisiae growth modulation with rapamycin, primary screen, strain BY4716, OD600, 96 h (AID 1091); details: higher = more signal, called active from +8 up or from −8 down; also: test concentration not given here
[15] = biological target: Torsin-1A-interacting protein 2 (Homo sapiens) (UniProt Q8NFQ8); assay: LULL1 binders on small-molecule microarray, primary screen, cell lysate, human LULL1 lysate, 635/667 nm fluorescence (AID 1092); details: hLULL1 lysate binding, 635 nm fluorescence, higher = more signal;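 also: probe is lysate of COS7 cells overexpressing human LULL1; score merges per-feature 667 nm fluorescence with signal-to-noise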
[16] = E. coli growth modulation, two-sided OD650, primary screen, E. coli filamentation project, strain DRC41, 24 h (AID 1093); details: OD650, 24 h, higher = more signal, called active from +8 up or from −8 down;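 also: MC1000 strain lacking acrAB efflux and sulA so SOS filamentation is blocked; test concentration not given here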
[17] = small-molecule microarray binders of probe aLefty2, primary screen, biochemical, biotinylated probe, 635/667 nm fluorescence (AID 1094); details: higher = more signal;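 also: score merges spot fluorescence near 667 nm with spot signal-to-noise ratio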
[18] = tested on: Noggin (protein binding on small-molecule microarray); assay: Noggin binders on small-molecule microarray, primary screen, biochemical, 635/667 nm fluorescence (AID 1095); details: 635 nm fluorescence, higher = more signal;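 also: score merges 667 nm feature fluorescence with signal to noise over triplicate slides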
[19] = biological target: Neurogenic locus notch homolog protein 3 (Homo sapiens) (UniProt Q9UM47); assay: NOTCH3 binders on small-molecule microarray, primary screen, biochemical, 635/667 nm fluorescence (AID 1096); details: NOTCH3 binding, 635 nm fluorescence, higher = more signal
[20] = small-molecule microarray binders of probe aEGFR, primary screen, biochemical, biotinylated probe, 635/667 nm fluorescence (AID 1097); details: higher = more signal;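 also: probe is a biotinylated anti-EGFR antibody binding compounds printed on slides; score combines fluorescence near 667 nm and signal to noise of each spot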

Sequence of Neurogenic locus notch homolog protein 2 (Homo sapiens) (Q04721 whole entry, looked up, canonical isoform): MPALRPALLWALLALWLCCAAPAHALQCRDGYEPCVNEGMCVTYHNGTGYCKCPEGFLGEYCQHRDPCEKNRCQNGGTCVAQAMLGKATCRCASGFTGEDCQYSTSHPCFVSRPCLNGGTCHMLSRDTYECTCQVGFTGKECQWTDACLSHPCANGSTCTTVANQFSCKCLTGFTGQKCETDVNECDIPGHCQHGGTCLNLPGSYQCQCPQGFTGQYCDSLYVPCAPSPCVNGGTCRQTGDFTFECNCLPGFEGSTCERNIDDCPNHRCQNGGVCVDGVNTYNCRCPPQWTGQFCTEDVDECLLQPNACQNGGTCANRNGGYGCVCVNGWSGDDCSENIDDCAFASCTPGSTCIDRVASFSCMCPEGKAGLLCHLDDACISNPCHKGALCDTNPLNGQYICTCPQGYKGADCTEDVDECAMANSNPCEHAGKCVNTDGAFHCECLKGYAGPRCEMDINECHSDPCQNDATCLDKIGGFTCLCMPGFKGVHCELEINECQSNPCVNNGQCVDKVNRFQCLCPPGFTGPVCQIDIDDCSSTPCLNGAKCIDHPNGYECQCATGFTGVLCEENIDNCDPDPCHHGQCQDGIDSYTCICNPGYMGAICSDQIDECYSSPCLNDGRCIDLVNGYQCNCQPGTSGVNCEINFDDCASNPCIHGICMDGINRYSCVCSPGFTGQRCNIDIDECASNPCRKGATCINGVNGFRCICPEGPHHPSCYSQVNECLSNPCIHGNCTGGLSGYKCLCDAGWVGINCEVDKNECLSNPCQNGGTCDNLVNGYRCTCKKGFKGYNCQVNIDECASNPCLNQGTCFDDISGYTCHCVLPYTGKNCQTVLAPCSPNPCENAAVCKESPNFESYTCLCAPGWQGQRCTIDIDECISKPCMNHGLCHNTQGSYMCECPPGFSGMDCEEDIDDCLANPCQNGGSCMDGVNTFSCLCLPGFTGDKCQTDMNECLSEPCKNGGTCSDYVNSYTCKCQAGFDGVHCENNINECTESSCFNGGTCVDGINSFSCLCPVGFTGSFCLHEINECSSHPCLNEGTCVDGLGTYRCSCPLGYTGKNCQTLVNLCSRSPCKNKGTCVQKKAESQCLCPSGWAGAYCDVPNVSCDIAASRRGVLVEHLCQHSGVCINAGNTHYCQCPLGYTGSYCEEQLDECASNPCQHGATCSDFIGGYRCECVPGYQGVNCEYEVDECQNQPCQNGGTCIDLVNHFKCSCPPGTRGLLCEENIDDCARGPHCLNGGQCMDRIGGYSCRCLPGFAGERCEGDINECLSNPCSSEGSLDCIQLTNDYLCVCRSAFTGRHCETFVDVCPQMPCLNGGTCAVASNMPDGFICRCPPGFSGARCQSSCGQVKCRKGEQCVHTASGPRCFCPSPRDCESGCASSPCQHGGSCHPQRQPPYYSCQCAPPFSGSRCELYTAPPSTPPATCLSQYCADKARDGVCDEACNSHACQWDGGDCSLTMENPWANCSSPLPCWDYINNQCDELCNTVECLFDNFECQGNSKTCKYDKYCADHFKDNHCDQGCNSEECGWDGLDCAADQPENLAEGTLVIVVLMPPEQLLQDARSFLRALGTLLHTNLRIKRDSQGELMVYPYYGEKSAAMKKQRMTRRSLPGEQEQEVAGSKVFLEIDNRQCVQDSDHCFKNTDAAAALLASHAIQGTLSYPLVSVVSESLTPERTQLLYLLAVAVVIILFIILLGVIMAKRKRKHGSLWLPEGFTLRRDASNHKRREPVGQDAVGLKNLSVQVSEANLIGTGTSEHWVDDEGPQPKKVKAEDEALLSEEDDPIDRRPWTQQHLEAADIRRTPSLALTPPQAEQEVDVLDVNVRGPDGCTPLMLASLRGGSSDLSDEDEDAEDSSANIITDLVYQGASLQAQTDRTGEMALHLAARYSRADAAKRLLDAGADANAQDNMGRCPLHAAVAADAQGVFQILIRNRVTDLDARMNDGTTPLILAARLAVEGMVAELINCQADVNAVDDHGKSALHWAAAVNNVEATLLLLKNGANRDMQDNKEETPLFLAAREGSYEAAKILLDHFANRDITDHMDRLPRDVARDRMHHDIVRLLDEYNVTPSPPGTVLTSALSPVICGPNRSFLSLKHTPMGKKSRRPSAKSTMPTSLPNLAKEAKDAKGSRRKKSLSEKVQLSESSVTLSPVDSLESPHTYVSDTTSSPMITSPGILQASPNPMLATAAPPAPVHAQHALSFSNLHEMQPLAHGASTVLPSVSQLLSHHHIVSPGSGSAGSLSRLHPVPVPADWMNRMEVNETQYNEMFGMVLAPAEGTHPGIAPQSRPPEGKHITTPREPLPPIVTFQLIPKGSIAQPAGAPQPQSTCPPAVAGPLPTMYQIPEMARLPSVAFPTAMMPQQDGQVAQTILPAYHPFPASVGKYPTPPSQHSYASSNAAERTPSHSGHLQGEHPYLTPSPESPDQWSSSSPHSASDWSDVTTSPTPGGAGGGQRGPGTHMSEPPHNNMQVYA
Sequence of Pro-neuregulin-1, membrane-bound isoform (Homo sapiens) (Q02297 whole entry, looked up, the tested form may be a part, canonical isoform): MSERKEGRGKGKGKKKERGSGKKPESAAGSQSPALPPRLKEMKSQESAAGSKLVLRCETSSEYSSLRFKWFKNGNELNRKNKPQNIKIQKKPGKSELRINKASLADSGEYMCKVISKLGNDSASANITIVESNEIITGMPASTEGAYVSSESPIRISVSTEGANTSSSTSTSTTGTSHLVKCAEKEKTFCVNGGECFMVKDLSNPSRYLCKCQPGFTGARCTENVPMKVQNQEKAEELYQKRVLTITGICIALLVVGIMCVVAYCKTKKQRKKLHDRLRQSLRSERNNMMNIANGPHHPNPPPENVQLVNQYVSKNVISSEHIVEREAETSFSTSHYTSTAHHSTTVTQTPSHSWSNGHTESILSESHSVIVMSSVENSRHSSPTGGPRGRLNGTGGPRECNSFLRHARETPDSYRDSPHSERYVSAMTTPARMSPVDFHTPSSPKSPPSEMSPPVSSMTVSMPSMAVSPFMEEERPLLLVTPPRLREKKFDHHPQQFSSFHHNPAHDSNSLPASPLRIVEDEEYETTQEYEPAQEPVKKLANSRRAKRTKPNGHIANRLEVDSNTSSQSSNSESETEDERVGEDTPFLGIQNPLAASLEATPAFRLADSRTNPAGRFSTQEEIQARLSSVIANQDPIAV
Sequence of Torsin-1A-interacting protein 2 (Homo sapiens) (Q8NFQ8 whole entry, looked up): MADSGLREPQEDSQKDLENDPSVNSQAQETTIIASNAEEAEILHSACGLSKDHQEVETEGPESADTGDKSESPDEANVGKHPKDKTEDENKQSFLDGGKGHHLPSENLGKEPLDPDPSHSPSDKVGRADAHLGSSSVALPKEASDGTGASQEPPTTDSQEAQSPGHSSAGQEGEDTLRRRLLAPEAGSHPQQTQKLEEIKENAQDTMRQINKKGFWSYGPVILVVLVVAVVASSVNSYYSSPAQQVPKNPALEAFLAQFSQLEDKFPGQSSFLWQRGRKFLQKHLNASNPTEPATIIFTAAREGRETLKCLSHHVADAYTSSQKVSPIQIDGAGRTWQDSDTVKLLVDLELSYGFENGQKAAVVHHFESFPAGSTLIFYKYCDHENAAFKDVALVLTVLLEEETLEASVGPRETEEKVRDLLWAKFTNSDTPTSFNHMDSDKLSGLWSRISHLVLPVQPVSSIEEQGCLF

With `COC(=O)C(CC#Cc1ccc2c(c1)[C@]1(C(=O)N2)[C@H](C(=O)N2CCc3cc(OC)c(OC)cc3C2)[C@H]2C(=O)O[C@H](c3ccccc3)[C@H](c3ccccc3)N2[C@@H]1c1ccccc1OCCO)C(=O)OC` as the compound, how does the composite z-score [1] read?
Its composite z-score is -0.385.

What about the composite z-score [2] of the same compound?
Its composite z-score is 1.03.

And the composite z-score [3]?
Its composite z-score is -0.0037.

What about the composite z-score [4] of the same compound?
Its composite z-score is 0.738.

What about the composite z-score [5] of the same compound?
The composite z-score was 1.15.

And the composite z-score [6]?
Its composite z-score is 1.67.

What about the composite z-score [7] of the same compound?
The composite z-score was 1.25.

And the z-score [8]?
Its z-score is 1.31 (inactive).

And the composite z-score [9]?
The composite z-score was 0.529.

And the composite z-score [10]?
The composite z-score was -0.0346.

What about the composite z-score [11] of the same compound?
The composite z-score was 1.54.

And the z-score [12]?
Its z-score is 2.06 (inactive).

And the z-score [13]?
Its z-score is 1.54 (inactive).

What about the z-score [14] of the same compound?
The z-score was 3.78 (inactive).

And the composite z-score [15]?
Its composite z-score is 3.06.

And the z-score [16]?
The z-score was 0.49 (inactive).

What about the composite z-score [17] of the same compound?
Its composite z-score is -0.0862.

And the composite z-score [18]?
Its composite z-score is 1.36.

And the composite z-score [19]?
Its composite z-score is 1.07.

What about the composite z-score [20] of the same compound?
Its composite z-score is 0.0457.

Which composite z-score [1] does the source give for `COc1cc(C(O)C2C=CC3C(=O)N(c4ccccc4)C(=O)C3N2Nc2ccccc2)cc(OC)c1OC` (stereo not given) here?
Its composite z-score is 0.251.

And the composite z-score [2]?
The composite z-score was 0.36.

What about the composite z-score [3] of the same compound?
Its composite z-score is 0.218.

And the composite z-score [4]?
The composite z-score was 1.14.

And the composite z-score [5]?
Its composite z-score is 1.68.

And the composite z-score [6]?
Its composite z-score is 1.92.

What about the composite z-score [7] of the same compound?
The composite z-score was 1.17.

And the z-score [8]?
Its z-score is 1.07 (inactive).

What about the composite z-score [9] of the same compound?
The composite z-score was 1.48.

What about the composite z-score [10] of the same compound?
The composite z-score was 0.189.

What about the composite z-score [11] of the same compound?
The composite z-score was 1.54.

And the z-score [12]?
The z-score was -0.722 (inactive).

What about the z-score [13] of the same compound?
Its z-score is 0.82 (inactive).

What about the z-score [14] of the same compound?
The z-score was -0.205 (inactive).

What about the composite z-score [15] of the same compound?
The composite z-score was 3.71.

And the z-score [16]?
The z-score was -0.651 (inactive).

And the composite z-score [17]?
Its composite z-score is 0.228.

And the composite z-score [18]?
The composite z-score was -0.124.

What about the composite z-score [19] of the same compound?
Its composite z-score is 1.03.

And the composite z-score [20]?
The composite z-score was 0.0473.

Which composite z-score [1] does the source give for `O=C1c2ccccc2[C@@]2(Cc3ccccc3N(Cc3ccccc3)C2=O)[C@H](c2ccc(CO)cc2)N1Cc1ccccc1Cl` here?
Its composite z-score is 0.209.

What about the composite z-score [2] of the same compound?
The composite z-score was -0.337.

And the composite z-score [3]?
The composite z-score was -0.0934.

What about the composite z-score [4] of the same compound?
Its composite z-score is -0.127.

And the composite z-score [5]?
Its composite z-score is -1.04.

And the composite z-score [6]?
The composite z-score was -0.579.

And the composite z-score [7]?
Its composite z-score is -1.13.

What about the z-score [8] of the same compound?
The z-score was 1.13 (inactive).

And the composite z-score [9]?
Its composite z-score is -0.164.

And the composite z-score [10]?
The composite z-score was -0.0541.

And the composite z-score [11]?
The composite z-score was 0.11.

What about the z-score [12] of the same compound?
Its z-score is -0.251 (inactive).

What about the z-score [13] of the same compound?
The z-score was -0.602 (inactive).

What about the z-score [14] of the same compound?
Its z-score is -2.35 (inactive).

What about the composite z-score [15] of the same compound?
Its composite z-score is -0.394.

And the z-score [16]?
Its z-score is -0.499 (inactive).

And the composite z-score [17]?
Its composite z-score is -0.0812.

And the composite z-score [18]?
Its composite z-score is -0.109.

And the composite z-score [19]?
Its composite z-score is -0.149.

What about the composite z-score [20] of the same compound?
Its composite z-score is -0.146.

Which composite z-score [1] does the source give for `CCCC[C@H]1OB(O)C[C@H]2C1=C(COc1ccccc1)C[C@H]1C(=O)C=CC(=O)[C@H]12` here?
Its composite z-score is -0.315.

What about the composite z-score [2] of the same compound?
The composite z-score was 0.351.

What about the composite z-score [3] of the same compound?
Its composite z-score is -0.0503.

And the composite z-score [4]?
The composite z-score was 0.603.

What about the composite z-score [5] of the same compound?
Its composite z-score is 0.489.

And the composite z-score [6]?
The composite z-score was 0.169.

And the composite z-score [7]?
Its composite z-score is 0.19.

What about the z-score [8] of the same compound?
Its z-score is -1.1 (inactive).

What about the composite z-score [9] of the same compound?
Its composite z-score is 0.23.

And the composite z-score [10]?
Its composite z-score is 0.316.

And the composite z-score [11]?
The composite z-score was 1.07.

And the z-score [12]?
Its z-score is 0.426 (inactive).

And the z-score [13]?
Its z-score is -3.31 (inactive).

What about the z-score [14] of the same compound?
The z-score was -0.241 (inactive).

What about the composite z-score [15] of the same compound?
The composite z-score was 0.258.

What about the z-score [16] of the same compound?
The z-score was 1.78 (inactive).

What about the composite z-score [17] of the same compound?
Its composite z-score is -0.377.

What about the composite z-score [18] of the same compound?
The composite z-score was 0.592.

And the composite z-score [19]?
Its composite z-score is 1.03.

What about the composite z-score [20] of the same compound?
Its composite z-score is -0.0007.

Which composite z-score [1] does the source give for `C=CCC(OC(C)=O)[C@@H]1[C@@H](N(Cc2cccc3ccccc23)C(=O)Cc2ccc(OC)cc2)c2cc(OCCCO)ccc2N1C(=O)c1ccc2ccccc2c1` (stereo not given in full) here?
Its composite z-score is 0.175.

And the composite z-score [2]?
Its composite z-score is 0.737.

And the composite z-score [3]?
Its composite z-score is -0.052.

And the composite z-score [4]?
The composite z-score was 0.113.

What about the composite z-score [5] of the same compound?
The composite z-score was -0.451.

What about the composite z-score [6] of the same compound?
The composite z-score was -0.0627.

What about the composite z-score [7] of the same compound?
The composite z-score was -0.805.

And the z-score [8]?
The z-score was -1.75 (inactive).

What about the composite z-score [9] of the same compound?
Its composite z-score is 0.0737.

And the composite z-score [10]?
Its composite z-score is -0.337.

What about the composite z-score [11] of the same compound?
The composite z-score was 1.14.

What about the z-score [12] of the same compound?
The z-score was -1.12 (inactive).

And the z-score [13]?
Its z-score is 0.098 (inactive).

What about the z-score [14] of the same compound?
The z-score was -1.35 (inactive).

And the composite z-score [15]?
Its composite z-score is 1.06.

And the z-score [16]?
Its z-score is 1.1 (inactive).

And the composite z-score [17]?
Its composite z-score is -0.0042.

And the composite z-score [18]?
Its composite z-score is 0.115.

And the composite z-score [19]?
The composite z-score was 0.373.

What about the composite z-score [20] of the same compound?
The composite z-score was -0.0967.
